Bioassay records as filed in PubChem.
Hits are enriched below; roughly 21% of the tested compounds scored in any of these assays.
Shiga toxin inh – Shiga toxin inhibition | inhibition, % at 38.7 µM | Vero cells, Shiga toxin protein synthesis inhibition reporter | 290,000 tested, 9.2% active; in the data active = inhibition mostly above about 28%, no sharp cut-off; inactive = mostly below about 43%; note: 0% is about no effect
SARS PLP yeast – inhibitors of SARS-CoV papain-like protease in yeast. Potency, µM (highest dose often 32.9 µM), inactives show at the highest dose activity, positive = growth rescue, actives largely listed as activators. AID 485353. S. cerevisiae expressing SARS-CoV PLpro, growth rescue. 330,000 tested, 0.19% active; note: potency is the fitted concentration of half-maximal effect; 0% is about no effect; nearly all actives have a fitted effect of over 55% in size
Pf growth 48h – inhibits P. falciparum growth in the first generation, 48 h; Potency, µM (titrated, usually from 28.7 µM), without a hit: at the highest dose activity change, negative = inhibition, hits mostly inhibitors; AID 504832; 310,000 tested, 5.9% active; P. falciparum luciferase growth in erythrocytes, 48 h; active = well fitted inhibition curve with a large enough effect; inconclusive = small, poorly fitted or top-dose-only effect, or another doubt; inactive = no such curve, though single readings can be large or run the other way; note: potency is the fitted concentration of half-maximal effect; % is set by controls: 0 for no effect and ±100 for the full control effect
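Luciferase-expressing parasites in RBCs, 2% Hct / 0.1% parasitemia final; RPMI 1640 + 0.5% Albumax; 37 C, 5% CO2, one generation; luminescence read-out, lower signal = inhibition.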
CHX counter – counter-screen for Shiga toxin inhibitors: cycloheximide protein synthesis inhibition; 300,000 tested, 12% active; AID 2314; cell reporter, cycloheximide protein synthesis inhibition counterscreen; max response, %; in the data active = max response mostly above about 13%, no sharp cut-off; inactive = mostly below about 14%; note: read at 38.3 µM for the half of the compounds with a filed dose; 0% is about no effect
NS1 function inh – influenza NS1 inhibition. Potency, µM (highest dose often 46.1 µM), for the others: at the highest dose activity, positive = more growth. 270,000 tested, 0.4% active. AID 2326; note: potency is the fitted concentration of half-maximal effect; actives are rising curves; nearly all actives have a fitted effect of over 50% in size
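A cell-based growth assay was used: compounds that relieve NS1-induced slow growth of budding yeast raise OD600. Assay medium was yeast nitrogen base with ammonium sulphate and -URA supplement, pH 6.0, with 2% galactose.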
Pf growth 96h – P. falciparum growth inhibition at 96 hour, primary screen for plastid delayed-death inhibitors. P. falciparum luciferase reporter growth, 96 h. Potency, µM (doses to about 28.7 µM), without a hit: at the highest dose activity change, negative = inhibition, hits mostly inhibitors. AID 504834. 320,000 tested, 6.9% active; active = well fitted inhibition curve with a large enough effect; inconclusive = small, poorly fitted or top-dose-only effect, or another doubt; inactive = no such curve, though single readings can be large or run the other way; note: potency is the fitted concentration of half-maximal effect; % is set by controls: 0 for no effect and ±100 for the full control effect
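Readout is luminescence from an integrated firefly luciferase in P. falciparum. Red cells, 2% hematocrit and 0.05% parasitemia final, were cultured with compound through two parasite generations (96 hours) at 37 C, 5% CO2.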
The depositor's hits bear a star; ? = inconclusive; . = not tested or not shown; [ ] = another dose, or the depositor's remark. Unless noted, calls come from the whole dose curve.

SMILES	Shiga toxin inh	SARS PLP yeast	Pf growth 48h	CHX counter	NS1 function inh	Pf growth 96h
COc1ccc(Cl)cc1NC(=O)N1CCN(c2ccccc2OC)CC1	-5	-3%	6.6µM*	-2	-2%	?
Cc1ccc(NC(=O)Cc2ccccc2)c(C)c1	17	1%	17%	17	-4%	0%
COn1c2c(c3c4no[n+]([O-])c4ccc31)CCCC2	12	-9%	.	6	-3%	-16%
Nc1nc(Cl)nc2c1ncn2[C@@H]1O[C@H](CO)[C@H](O)[C@H]1O	.	.	.	.	0%	.
O=C(Nc1cccc(Cl)c1)Nn1cnnc1	-1	-1%	6%	-1	-1%	1%
CN(Cc1ccccc1C#N)S(=O)(=O)c1cccs1	34	-3%	2%	7	-5%	8%
Cc1ccc(S(C)(=O)=N/C=C2\C(=O)c3sccc3N(C)S2(=O)=O)cc1 (stereo not drawn)	20	3%	?	-3	6%	?
COc1ccc(NC2=Nc3ccccc3N3C2=Nc2c(c(C)nn2-c2ccc(C)cc2)C3c2cccnc2)cc1 (stereo not drawn)	-13	-8%	.	5	9%	2.1µM*
Cc1ccc(-n2c(-c3ccc(Br)cc3)c[n+]3c2CCc2ccc4cccnc4c2-3)cc1	-39	-18%	1.7µM*	-8	-144%	0.47µM*
CC(C)/C=C/CN1CCN(CCCc2ccccc2)C(CCO)C1 (stereo not drawn)	.	-1%	0%	-1	-3%	?
COc1ccc(NS(=O)(=O)c2cc(NC(=O)c3ccco3)ccc2N2CCCC2)cc1	12	21%	?	2	?	?
COc1ccccc1CC(=O)Nc1ccc(-c2noc(COc3cccc(C)c3C)n2)cc1	-6	0%	.	-3	9%	15µM*
CN(Cc1ccccc1)C(=O)c1nn2cccnc2c1Cl	-5	0%	13%[5.75 µM]	2	.	?
CSc1ccc(CN(C)C(=O)C(Cc2ccccc2)NC(=O)c2ccccc2)cc1 (stereo not drawn)	65*	-4%	-11%	40*	-2%	?
O=c1cc(N2CCCCC2)c2ccccc2o1	-1	0%	19%	2	0%	-45%[5.75 µM]
O=C(c1ccc(-c2ccccc2)cc1)N1CCN(c2ccccc2F)CC1	.	-11%	10%	2	-22%	-19%
CCN(CC(=O)Nc1cc(Cl)ccc1C)C(=O)C1COc2ccccc2O1 (stereo not drawn)	.	-3%	?	.	.	-23%
CCCOc1ccc(NC(=O)CC2C(=O)N(CC)C(=S)N2CCCN2CCN(Cc3ccccc3)CC2)cc1 (stereo not drawn)	-14	-10%	?	-7	.	4.1µM*
CC(=O)Nc1cccc(C(=O)OCC(=O)NCc2ccc(F)cc2)c1	28	0%	13µM*	17	.	33%
CC[C@@]12C(=O)N(c3cccc(Cl)c3)C(=O)N1[C@H](c1ccc(Br)cc1)[C@@H]1C(=O)N(C(C)(C)C)C(=O)[C@@H]12	.	2%	9.3µM*	.	.	?
O=C(Nc1nc(-c2ccccn2)cs1)C12CC3CC(CC(O)(C3)C1)C2	91*	4%	328%	34*	-3%	?
COc1ccc(N2CCN(C(C)C(=O)N3CC(C)OC(C)C3)CC2)cc1 (stereo not drawn)	-1	-3%	19%	-3	.	30%
Cc1ccc(NC(=O)N2CCCCC2)cc1[N+](=O)[O-]	40	-1%	23%	10	-4%	29%
O=C(CSCc1ccccc1)Nc1nccs1	21	-4%	25%	18*	-8%	67%
O=C(Nc1ccccc1)c1ccc(N2CCN(c3ccccn3)CC2)c(S(=O)(=O)N2CCOCC2)c1	-7	-2%	.	-2	-7%	3.7µM*
SMILES	Shiga toxin inh	SARS PLP yeast	Pf growth 48h	CHX counter	NS1 function inh	Pf growth 96h
O=c1c(Cc2ccc(Cl)cc2)c(O)ccn1Cc1cccc(Cl)c1	-41	1%	?	-2	22%	-22%
Clc1cccc(-c2nn3c(-c4ccncc4)nnc3s2)c1	-18	-2%	20%	-3	3%	13µM*
Cc1cc(C)cc(N2CCCn3c2nc2c3c(=O)n(CC(=O)OCc3ccccc3)c(=O)n2C)c1	-16	5%	?	-4	-56%	15%
Cc1ccc(-c2n[nH]c(=O)c3ccccc23)cc1S(=O)(=O)N(C)CCO	-8	-8%	20%	-2	2%	.
CC(=O)Nc1ccc(NC2=Nc3ccccc3N3C2=Nc2c(c(C)nn2-c2ccccc2)C3c2ccccc2)cc1 (stereo not drawn)	-32	?	0.93µM*	-2	11%	?
O/N=C(/CN(O)/C=C1/C=CC=N1)c1cccs1	-2	2%	18%	7	-4%	15µM*
Cc1ccc(CC2S/C(=C(/C#N)C(=O)NCc3ccco3)N(c3ccccc3)C2=O)cc1 (stereo not drawn)	-12	?	-18%	-6	1%	15%
CCCCc1cc(=O)oc2cc(C)cc(OC(C)C(=O)NCC3CCC(C(=O)O)CC3)c12 (stereo not drawn)	-3	-2%	?	1	5%	9.3µM*
CCC(=O)c1c(NCCc2ccccc2)cc(C)oc1=O	-7	-3%	-7%	-1	-6%	?
CCCOc1ccc(-c2nnc(-c3ccco3)o2)cc1	36	11%	-20%	51*	-94%	12µM*
COCCSc1nc(N)c2c3c(sc2n1)CN(C)CC3	16	0%	5.2µM*	10	-1%	3.7µM*
O=C(CCC1CCCN(Cc2cccc(Cl)c2)C1)NCc1ccccc1F (stereo not drawn)	-8	0%	-20%	1	-3%	-13%
CC1CCN(CCOc2ccc(Cl)c(Cl)c2)CC1	27	-27%	1%	3	11%	7%
CN(CC(=O)Nc1ccc(Cl)c(C(F)(F)F)c1)C(=O)C1CCC1	.	-3%	?	.	.	?
CCCCNC(=O)C(C1CCCCC1)N(CCN(C)C)C(=O)CCCN1C(=O)NC(c2ccc(-c3ccccc3)cc2)C(C(=O)OCc2ccccc2)=C1C (stereo not drawn)	.	-21%	.	.	.	.
COCc1cc(=O)[nH]c(SCCS(=O)(=O)c2ccc(Cl)cc2Cl)n1	7	0%	3%	2	-7%	1%
O=C(NCCc1nc2ccccc2[nH]1)/C(=C/c1ccc2c(c1)OCO2)NC(=O)c1ccc(Cl)cc1Cl	-16	-7%	-9%	2	-25%	?
O=[N+]([O-])c1cccc(C2Nc3cccc4cccc(c34)N2)c1	12	-9%	4.1µM*	9	16%	-7%
c1ccc2c(N3CCNCC3)cccc2c1	.	.	.	.	-37%	.
NC1=NC(=O)/C(=C\c2ccco2)S1	-5	1%	0%	17*	-77%	52%
CCOC(=O)c1cc(-c2cc3ccccc3o2)n[nH]1	-12	-25%	100%	4	-12%	-37%
CCN(c1ccccc1)S(=O)(=O)c1ccc2c(c1)CC(C)N2C(=O)C1CC1 (stereo not drawn)	3	17%	?	5	-32%	4.1µM*
CC(C)c1ccc(NC2CCCN(C(=O)CCCn3cncn3)C2)cc1 (stereo not drawn)	14	-2%	18%	-1	6%	7%
COc1cc(C(=O)Oc2ccccc2/C=N/NC(=O)c2ccc(Cl)cc2)cc(OC)c1OC	55*	4%	13µM*	15*	-1%	6%
O=C(c1cnn(-c2nc3ccccc3s2)c1)c1ccccc1O	47*	5%	89%	30*	-2%	?
COc1ccc(-c2nc(C#N)c(NCCc3ccccc3)o2)cc1	64*	-1%	-25%	34*	1%	13%
COc1cc(NC(=O)c2cc(-c3ccc(C)cc3)on2)cc(OC)c1OC	.	2%	0%	11*	-2%	-8%
